The values that follow come from PubChem BioAssay (EPA / NIEHS).

SMILES strings stand for the structures. Records with an inconclusive call do not appear. Active and inactive are the calls of the source. The calls were made as follows, unless noted: active = hit-call score of the fitted dose curve at least 0.9, where 1 is the maximum; inactive = score below 0.9.

A word on the AC50: it is the midpoint of the concentration-response curve, whichever way the signal moves.

In test [1] the target is Hepatocyte nuclear factor 3-beta (Homo sapiens) (UniProt Q9Y261). Nature of the test: ATG_FoxA2_CIS: Attagene CIS-FACTORIAL HepG2 Assay for human Forkhead box A2 (FOXA2) (AID 2282942). Conditions: HepG2 cis-reporter transcription factor activity, 24 h; actives raise or lower the signal. Summed up:
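Endogenous transcription factor activity was read in HepG2 cells carrying transiently transfected cis-promoter reporter units. After 24 h dosing, reporter mRNA was quantified by RT-PCR and capillary electrophoresis, and values fitted bidirectionally versus DMSO.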

The nature of test [2]: ATG_RORE_CIS: Attagene CIS-FACTORIAL HepG2 Assay for human RAR-related Orphan Receptor Element (RORE) (AID 2282959). Conditions: HepG2 Attagene cis-factorial RORE reporter, mRNA; actives raise or lower the signal. Summed up:
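Cells were HepG2 carrying transfected cis-regulated reporter constructs, dosed for 24 hours. Total RNA was reverse-transcribed and reporter cDNA amplified, fluorescently labeled and sized by capillary electrophoresis. Activity was fitted bidirectionally relative to DMSO.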

The nature of test [3]: ATG_Sox_CIS: Attagene CIS-FACTORIAL HepG2 Assay for human SRY-box transcription factor (SOX) (AID 2282960). The following applies: HepG2 Attagene cis-factorial SOX reporter, mRNA; actives raise or lower the signal. The essentials:
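Transient MRTU transfection of HepG2; 24 h compound incubation; TriZol RNA, oligo(dT) RT, PCR, 6-FAM primer extension, HpaI cut, CE. Bidirectional fit, DMSO = baseline.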

Test [4] has as its target Transcription factor Sp1 (Homo sapiens) (UniProt P08047). Nature of the test: ATG_Sp1_CIS: Attagene CIS-FACTORIAL HepG2 Assay for human Specificity Protein 1 (Sp1) (AID 2282961). Conditions: HepG2 Sp1 cis-reporter transcription, actives raise or lower the signal. Summed up:
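Endogenous Sp1 activity was gauged in human liver HepG2 cells bearing transfected reporter units under a cis-regulating promoter. After 24 h dosing, reporter mRNA was quantified by RT-PCR with capillary electrophoresis, and activity fitted bidirectionally versus DMSO.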

The nature of test [5]: ATG_SREBP_CIS: Attagene CIS-FACTORIAL HepG2 Assay for human Sterol Regulatory Element Binding (SREBP) (AID 2282962). Conditions: HepG2 Attagene cis-factorial SREBP reporter, mRNA; actives raise or lower the signal. The essentials:
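In this cis-format assay, HepG2 liver cells express reporters controlled by promoter elements responsive to native transcription factors. Exposure lasts 24 h; reporter mRNA fluorescence from capillary electrophoresis gives the signal, fitted bidirectionally against DMSO.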

Test [6] has as its target Signal transducer and activator of transcription 3 (Homo sapiens) (UniProt P40763). Nature of the test: ATG_STAT3_CIS: Attagene CIS-FACTORIAL HepG2 Assay for human Signal Transducer and Activator of Transcription 3 (STAT3) (AID 2282963). Conditions: HepG2, Attagene cis-factorial STAT3 reporter transcription; actives raise or lower the signal. Summed up: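 Readout: fluorescent reporter mRNA fragments resolved by capillary electrophoresis. Setup: HepG2 transfected with MRTUs reporting endogenous transcription-factor activity, dosed 24 h. Gain or loss of signal fitted bidirectionally against DMSO control.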

Test [7] in a line: ATG_TA_CIS: Attagene CIS-FACTORIAL HepG2 Assay for human TA Basal Promoter (AID 2282964). Conditions: HepG2 Attagene CIS-factorial TA basal promoter reporter; actives raise or lower the signal. Summed up: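 HepG2 cells transiently transfected with multiple reporter units under cis promoter elements, reporting endogenous transcription factor activity; this endpoint tracks the TA basal promoter as background control. Reporter mRNA after 24 h dosing measured by RT-PCR/capillary electrophoresis; bidirectional fits versus DMSO.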

Test [8] in a line: ATG_TCF_b_cat_CIS: Attagene CIS-FACTORIAL HepG2 Assay for human T-Cell-Factor with beta-catenin (TCF/b-cat) (AID 2282965). The following applies: HepG2 TCF/beta-catenin cis-reporter transcription, actives raise or lower the signal. The essentials: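 HepG2 cells transiently transfected with cis-promoter-driven multiplexed reporter units; reporter mRNA measured 24 h after dosing by RT-PCR, FAM labelling, HpaI digestion and capillary electrophoresis. Bidirectional fitting relative to DMSO baseline.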

The nature of test [9]: ATG_TAL_CIS: Attagene CIS-FACTORIAL HepG2 Assay for human TAL Basal Promoter (AID 2282966).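 Also: background control endpoint measuring basal TAL promoter reporter mRNA not a specific factor.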 The following applies: HepG2 Attagene cis-factorial TAL promoter reporter; actives raise or lower the signal. The essentials: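 Human hepatoma HepG2 cells, transfected with promoter-regulated reporter units, were treated 24 h. Reporter transcript levels, measured through RT-PCR and capillary electrophoresis, were fitted for gain or loss relative to DMSO.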

Test [10] can be described thus: ATG_VDRE_CIS: Attagene CIS-FACTORIAL HepG2 Assay for human Vitamin D Receptor Element (VDRE) (AID 2282968). The following applies: HepG2 VDRE cis-reporter transcription, actives raise or lower the signal. The essentials:
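Transient MRTU transfection of HepG2, 24 h compound exposure. Readout: reporter transcripts via RT-PCR and capillary electrophoresis, fluorescence. Bidirectional fit vs DMSO.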

For test [11], the target named is Transcriptional activator Myb (Homo sapiens) (UniProt P10242). Nature of the test: ATG_Myb_CIS: Attagene CIS-FACTORIAL HepG2 Assay for human Myeloblastosis (Myb) Proto-Oncogene Transcription Factor (AID 2282986). Conditions: HepG2 Attagene CIS-FACTORIAL Myb reporter transcription; actives raise or lower the signal. Summed up:
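Steps: transfect HepG2 with cis-regulated reporter units; dose with chemical for 24 h; isolate RNA, reverse-transcribe, PCR-amplify and FAM-label reporter sequences; digest with HpaI; resolve by capillary electrophoresis. Activity fitted in both directions relative to DMSO.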

Test [12] deals with Nuclear respiratory factor 1 (Homo sapiens) (UniProt Q16656). As to the kind of experiment: ATG_NRF1_CIS: Attagene CIS-FACTORIAL HepG2 Assay for human Nuclear Respiratory Factor 1 (NRF1) Orphan Gene (AID 2282987). Conditions: HepG2 NRF1 cis-element reporter, Attagene multiplex; actives raise or lower the signal. Summed up:
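Fluorescence intensity of labelled reporter cDNA fragments, resolved by capillary electrophoresis, served as readout for NRF1 cis-element activity. Transiently transfected HepG2 cells were dosed for 24 hours; activity in either direction was fitted against DMSO negative control.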

Test [13] is described as follows: ATG_NFI_CIS: Attagene CIS-FACTORIAL HepG2 Assay for human Nuclear Factor I (NFI) (AID 2282989). Conditions: HepG2 cis-regulatory reporter, NFI response element transcription; actives raise or lower the signal. Summed up:
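Endogenous TF activity in HepG2 cells transiently transfected with cis-element-driven multiplexed reporter units, read 24 h after dosing. Reporter mRNA quantified by RT-PCR, 6-FAM labelling, HpaI digestion and capillary electrophoresis; bidirectional fit versus DMSO.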

Test [14] addresses Myc proto-oncogene protein (Homo sapiens) (UniProt P01106). As to the kind of experiment: ATG_Myc_CIS: Attagene CIS-FACTORIAL HepG2 Assay for human Myelocytomatosis (Myc) Proto-Oncogene Transcription Factor (AID 2282990). Conditions: HepG2, Attagene cis-reporter transcription factor activity; actives raise or lower the signal. The essentials:
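Transiently transfected HepG2 cells bearing cis-promoter reporter units for endogenous transcription factors; 24 h exposure. Reporter mRNA measured by RT-PCR, 6-FAM primer extension, HpaI cut and capillary electrophoresis; bidirectional fit relative to DMSO.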

Test [15] is described as follows: ATG_NRF2_ARE_CIS: Attagene CIS-FACTORIAL HepG2 Assay for human Nuclear Factor Erythroid 2 Related Factor 2 (NFR2) response to Antioxidant Response Elements (ARE) (AID 2282992). The following applies: HepG2 Attagene ARE/NRF2 reporter, transcription factor activity; actives raise or lower the signal. The essentials: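 Using transiently transfected HepG2 cells exposed for 24 h, reporter mRNA levels were determined by RT-PCR with fluorescent primer extension and capillary electrophoresis, analysed for gain or loss of signal against DMSO.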

Test [16] can be described thus: ATG_Oct_MLP_CIS: Attagene CIS-FACTORIAL HepG2 Assay for human Octamer-Binding Transcription Factor (Oct) (AID 2282993). The following applies: HepG2 Attagene cis-factorial Oct reporter, mRNA; actives raise or lower the signal. The essentials: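 HepG2 cells transiently transfected with cis-element-driven reporter transcription units (endogenous TF activity); 24 h compound exposure. Reporter mRNA quantified by RT-PCR, 6-FAM labelling, HpaI digestion and capillary electrophoresis; bidirectional fit versus DMSO baseline.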

Test [17] has as its target Nuclear receptor subfamily 1 group I member 2 (Homo sapiens) (UniProt O75469). Nature of the test: ATG_PXR_TRANS: Attagene TRANS-FACTORIAL HepG2 Assay for human Pregnane X Receptor (PXR) (AID 2283008; active = hit-call score of the fitted dose curve at least 0.9, where 1 is the maximum). The essentials: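 Multiplexed TRANS reporter panel in HepG2; this component tracks PXR-Gal4-driven reporter mRNA after 24 h dosing, measured by RT-PCR with capillary electrophoresis fluorescence, fitted against DMSO.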

The nature of test [18]: ATG_XTT_Cytotoxicity: Cytotoxicity Assessment in the Attagene TRANS-FACTORIAL HepG2 Assay (AID 2283584; active = hit-call score of the fitted dose curve at least 0.9, where 1 is the maximum). Summed up: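 24 h chemical exposure of reporter-transfected HepG2; XTT signal loss vs DMSO indicates cytotoxicity.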
The target of test [19] is Heat shock factor protein 1 (Homo sapiens) (UniProt Q00613). Nature of the test: ATG_HSE_CIS: Attagene CIS-FACTORIAL HepG2 Assay for human Heat Shock Transcription Factor 1 (HSE) (AID 2282953). The following applies: HepG2 HSE cis-reporter, Attagene RNA transcription; actives raise or lower the signal. The essentials: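 HepG2 cells transfected with cis-promoter reporter units sensing endogenous transcription factor activity; reporter mRNA quantified 24 h post-dose by RT-PCR and capillary electrophoresis of 6-FAM-labelled products. Bidirectional fitting against DMSO.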
Sequence of Heat shock factor protein 1 (Homo sapiens) (Q00613 whole entry, looked up): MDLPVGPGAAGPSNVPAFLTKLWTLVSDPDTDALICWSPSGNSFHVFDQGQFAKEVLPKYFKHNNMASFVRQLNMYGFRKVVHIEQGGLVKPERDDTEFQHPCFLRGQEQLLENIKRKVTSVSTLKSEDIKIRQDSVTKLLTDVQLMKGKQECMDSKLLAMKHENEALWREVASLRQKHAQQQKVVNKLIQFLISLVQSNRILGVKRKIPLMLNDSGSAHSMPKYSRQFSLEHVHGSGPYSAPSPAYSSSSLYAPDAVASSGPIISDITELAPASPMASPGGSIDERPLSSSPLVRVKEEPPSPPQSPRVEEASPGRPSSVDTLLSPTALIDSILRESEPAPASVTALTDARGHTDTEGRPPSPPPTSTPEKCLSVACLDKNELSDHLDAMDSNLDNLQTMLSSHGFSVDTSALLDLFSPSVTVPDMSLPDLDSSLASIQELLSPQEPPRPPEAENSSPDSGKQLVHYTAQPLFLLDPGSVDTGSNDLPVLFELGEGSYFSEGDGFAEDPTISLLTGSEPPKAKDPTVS

Test [20] concerns the target Cellular tumor antigen p53 (Homo sapiens) (UniProt P04637). Nature of the test: ATG_p53_CIS: Attagene CIS-FACTORIAL HepG2 Assay for human p53 Transcription Factor (AID 2282994). Conditions: HepG2 p53 cis-element reporter, Attagene mRNA; actives raise or lower the signal. Summed up:
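In HepG2 cells, reporter transcription units under cis-regulatory promoters were transiently introduced. Following 24 h treatment, RNA was processed to labelled, digested cDNA fragments read by capillary electrophoresis; fitting was bidirectional versus DMSO.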

Sequence of Transcription factor Sp1 (Homo sapiens) (P08047 whole entry, looked up): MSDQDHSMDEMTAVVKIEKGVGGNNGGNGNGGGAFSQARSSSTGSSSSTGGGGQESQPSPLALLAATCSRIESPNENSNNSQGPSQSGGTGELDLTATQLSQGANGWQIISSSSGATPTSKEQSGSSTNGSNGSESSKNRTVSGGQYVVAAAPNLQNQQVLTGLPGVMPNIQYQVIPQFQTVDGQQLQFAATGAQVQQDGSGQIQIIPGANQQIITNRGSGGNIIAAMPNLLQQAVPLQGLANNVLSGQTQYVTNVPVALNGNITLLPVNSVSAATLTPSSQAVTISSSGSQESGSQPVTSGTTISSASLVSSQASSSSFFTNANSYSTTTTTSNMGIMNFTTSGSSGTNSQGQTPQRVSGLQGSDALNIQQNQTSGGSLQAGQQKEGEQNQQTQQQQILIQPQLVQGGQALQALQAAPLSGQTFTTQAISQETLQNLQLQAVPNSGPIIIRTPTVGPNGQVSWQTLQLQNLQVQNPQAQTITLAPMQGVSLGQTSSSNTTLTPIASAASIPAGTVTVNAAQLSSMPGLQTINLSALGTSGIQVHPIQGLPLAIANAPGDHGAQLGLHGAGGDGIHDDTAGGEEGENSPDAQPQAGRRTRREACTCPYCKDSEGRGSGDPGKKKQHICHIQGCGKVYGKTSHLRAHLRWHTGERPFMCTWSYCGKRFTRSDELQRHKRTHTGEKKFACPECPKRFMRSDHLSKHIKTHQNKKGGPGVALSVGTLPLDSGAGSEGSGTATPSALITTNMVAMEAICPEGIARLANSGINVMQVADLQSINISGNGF
Sequence of Myc proto-oncogene protein (Homo sapiens) (P01106 whole entry, looked up): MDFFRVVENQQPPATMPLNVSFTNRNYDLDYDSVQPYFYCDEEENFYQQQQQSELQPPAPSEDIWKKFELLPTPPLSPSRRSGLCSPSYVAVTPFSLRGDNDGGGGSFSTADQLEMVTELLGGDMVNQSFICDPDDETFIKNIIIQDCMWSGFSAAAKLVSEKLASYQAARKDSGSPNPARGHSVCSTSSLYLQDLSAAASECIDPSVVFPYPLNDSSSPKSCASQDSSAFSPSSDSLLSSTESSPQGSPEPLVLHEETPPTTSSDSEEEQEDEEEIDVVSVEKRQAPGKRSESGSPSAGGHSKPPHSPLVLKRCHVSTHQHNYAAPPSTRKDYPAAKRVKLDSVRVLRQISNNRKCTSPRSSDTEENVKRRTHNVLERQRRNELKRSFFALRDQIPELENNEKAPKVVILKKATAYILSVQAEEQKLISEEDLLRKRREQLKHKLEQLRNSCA
Sequence of Nuclear respiratory factor 1 (Homo sapiens) (Q16656 whole entry, looked up, the tested form may be a part): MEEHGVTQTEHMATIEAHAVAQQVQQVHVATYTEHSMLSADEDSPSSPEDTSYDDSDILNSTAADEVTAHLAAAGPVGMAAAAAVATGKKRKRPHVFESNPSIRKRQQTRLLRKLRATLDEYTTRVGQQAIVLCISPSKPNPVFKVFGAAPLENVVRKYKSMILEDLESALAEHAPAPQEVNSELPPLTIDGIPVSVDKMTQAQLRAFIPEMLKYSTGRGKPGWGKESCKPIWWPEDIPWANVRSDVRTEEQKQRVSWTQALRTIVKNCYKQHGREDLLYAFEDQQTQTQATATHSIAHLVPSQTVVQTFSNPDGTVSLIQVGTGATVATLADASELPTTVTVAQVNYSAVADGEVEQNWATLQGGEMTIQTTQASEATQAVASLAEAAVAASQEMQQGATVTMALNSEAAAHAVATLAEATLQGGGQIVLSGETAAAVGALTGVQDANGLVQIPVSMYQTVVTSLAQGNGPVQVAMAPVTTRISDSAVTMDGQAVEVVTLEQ
Sequence of Nuclear receptor subfamily 1 group I member 2 (Homo sapiens) (O75469 whole entry, looked up, the tested form may be a part): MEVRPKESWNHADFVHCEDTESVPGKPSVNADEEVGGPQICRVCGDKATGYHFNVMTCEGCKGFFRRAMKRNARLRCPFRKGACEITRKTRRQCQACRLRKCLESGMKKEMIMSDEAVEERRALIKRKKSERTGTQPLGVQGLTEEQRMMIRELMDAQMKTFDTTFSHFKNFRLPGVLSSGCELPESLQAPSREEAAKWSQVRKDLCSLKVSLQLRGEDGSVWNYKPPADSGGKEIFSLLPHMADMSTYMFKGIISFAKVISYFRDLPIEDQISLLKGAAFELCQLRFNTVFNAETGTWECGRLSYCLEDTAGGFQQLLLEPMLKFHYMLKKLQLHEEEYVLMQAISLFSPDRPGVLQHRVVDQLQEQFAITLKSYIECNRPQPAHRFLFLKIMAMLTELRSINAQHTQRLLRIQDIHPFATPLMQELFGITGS
Sequence of Transcriptional activator Myb (Homo sapiens) (P10242 whole entry, looked up): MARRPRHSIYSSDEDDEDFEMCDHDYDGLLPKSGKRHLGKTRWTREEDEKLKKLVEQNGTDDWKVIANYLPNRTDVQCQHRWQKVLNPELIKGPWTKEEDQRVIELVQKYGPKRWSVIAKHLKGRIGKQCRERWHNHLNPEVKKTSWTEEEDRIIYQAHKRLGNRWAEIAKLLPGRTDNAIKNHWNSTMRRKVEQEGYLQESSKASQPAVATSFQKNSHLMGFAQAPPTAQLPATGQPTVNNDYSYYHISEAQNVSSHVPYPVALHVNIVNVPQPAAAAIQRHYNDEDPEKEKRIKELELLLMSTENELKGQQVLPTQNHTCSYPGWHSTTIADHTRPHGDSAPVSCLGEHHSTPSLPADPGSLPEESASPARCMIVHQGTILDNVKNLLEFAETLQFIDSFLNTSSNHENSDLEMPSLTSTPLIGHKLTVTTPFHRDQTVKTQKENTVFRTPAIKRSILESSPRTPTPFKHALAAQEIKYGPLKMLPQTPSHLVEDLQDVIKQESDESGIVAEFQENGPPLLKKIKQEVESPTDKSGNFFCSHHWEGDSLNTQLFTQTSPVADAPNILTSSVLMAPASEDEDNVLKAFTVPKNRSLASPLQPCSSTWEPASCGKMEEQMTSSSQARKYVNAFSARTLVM
Sequence of Signal transducer and activator of transcription 3 (Homo sapiens) (P40763 whole entry, looked up, the tested form may be a part): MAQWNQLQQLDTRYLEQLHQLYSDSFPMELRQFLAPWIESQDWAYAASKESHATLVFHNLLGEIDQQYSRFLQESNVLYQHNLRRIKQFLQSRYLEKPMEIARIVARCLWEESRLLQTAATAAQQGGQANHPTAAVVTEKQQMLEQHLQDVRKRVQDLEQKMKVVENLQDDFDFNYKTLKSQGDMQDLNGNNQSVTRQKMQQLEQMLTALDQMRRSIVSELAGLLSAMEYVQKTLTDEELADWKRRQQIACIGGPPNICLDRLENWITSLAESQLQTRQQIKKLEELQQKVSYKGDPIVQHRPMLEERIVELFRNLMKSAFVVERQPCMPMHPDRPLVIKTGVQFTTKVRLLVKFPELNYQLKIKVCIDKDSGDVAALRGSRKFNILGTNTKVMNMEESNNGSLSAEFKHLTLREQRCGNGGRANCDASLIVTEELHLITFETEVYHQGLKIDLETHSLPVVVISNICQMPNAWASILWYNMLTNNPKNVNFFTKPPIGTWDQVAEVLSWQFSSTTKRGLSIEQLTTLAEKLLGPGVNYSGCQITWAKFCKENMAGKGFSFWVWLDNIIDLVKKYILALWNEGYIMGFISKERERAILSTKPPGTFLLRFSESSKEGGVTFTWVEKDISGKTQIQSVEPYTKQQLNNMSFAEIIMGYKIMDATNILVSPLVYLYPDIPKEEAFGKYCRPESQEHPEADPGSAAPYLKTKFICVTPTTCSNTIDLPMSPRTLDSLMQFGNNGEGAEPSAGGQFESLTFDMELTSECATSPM
Sequence of Hepatocyte nuclear factor 3-beta (Homo sapiens) (Q9Y261 whole entry, looked up): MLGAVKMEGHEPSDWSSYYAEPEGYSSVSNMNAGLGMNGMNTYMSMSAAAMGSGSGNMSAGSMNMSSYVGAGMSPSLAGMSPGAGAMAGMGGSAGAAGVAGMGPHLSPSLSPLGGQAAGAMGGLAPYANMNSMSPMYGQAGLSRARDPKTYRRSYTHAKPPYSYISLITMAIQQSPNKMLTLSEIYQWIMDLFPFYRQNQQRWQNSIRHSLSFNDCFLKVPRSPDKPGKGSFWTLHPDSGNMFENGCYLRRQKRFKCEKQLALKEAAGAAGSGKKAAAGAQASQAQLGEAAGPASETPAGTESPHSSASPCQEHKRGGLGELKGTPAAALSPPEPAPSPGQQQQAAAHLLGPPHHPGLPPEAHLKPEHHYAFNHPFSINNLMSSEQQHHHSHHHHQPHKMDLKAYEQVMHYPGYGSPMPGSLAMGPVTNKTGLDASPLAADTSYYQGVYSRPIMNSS
Sequence of Cellular tumor antigen p53 (Homo sapiens) (P04637 whole entry, looked up, the tested form may be a part): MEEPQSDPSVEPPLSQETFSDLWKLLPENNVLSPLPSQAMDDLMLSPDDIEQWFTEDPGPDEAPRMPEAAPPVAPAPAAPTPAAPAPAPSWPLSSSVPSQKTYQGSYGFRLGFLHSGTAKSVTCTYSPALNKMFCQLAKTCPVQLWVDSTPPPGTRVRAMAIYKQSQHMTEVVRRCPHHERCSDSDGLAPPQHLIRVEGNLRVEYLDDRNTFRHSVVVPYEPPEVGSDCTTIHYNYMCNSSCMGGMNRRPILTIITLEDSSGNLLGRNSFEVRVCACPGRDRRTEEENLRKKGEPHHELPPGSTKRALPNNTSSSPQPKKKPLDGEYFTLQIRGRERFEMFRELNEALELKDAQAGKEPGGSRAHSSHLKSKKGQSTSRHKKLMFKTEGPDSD

In the case of `CCC(C)(CCC(C)C)C(=O)O` (stereo unspecified), the call in [1], in test [2], in test [3], in test [4], in test [5] and in test [6] was inactive. Further, the result in test [7], in [8], in test [9], in [10], in test [11] and in test [12] was inactive. The outcome in [13], in test [14], in test [15], in test [16], in test [17] and in test [18] was inactive.
As to `NC(=O)c1ccc([N+](=O)[O-])cc1Cl`, the call in [1], in test [19], in test [2], in test [3], in test [4] and in test [5] was inactive. For the same compound, the outcome in test [6], in test [7], in test [8], in test [9], in test [10] and in [11] was inactive. Besides, the compound was called inactive in test [12], in test [13], in test [14], in test [15], in [16] and in test [20]. For the same compound, the compound was classed as inactive in test [17] and in [18].
Turning to `CC(=O)Nc1c(I)c(NC(C)=O)c(I)c(C(=O)O)c1I`, the compound was called inactive in [1], in test [19], in test [2], in test [3], in test [4] and in [5]. The compound was classed as inactive in [6], in [7], in [8], in test [9], in test [11] and in [12]. Moreover, the compound was classed as inactive in test [13], in test [14], in test [15], in test [16] and in test [18].
For the compound `O=C(Oc1ccccc1)c1ccccc1`, the compound was called inactive in test [1], in [19], in [2], in [3], in test [4] and in test [5]. Also, the compound was called inactive in test [6], in [7], in [8], in test [9], in test [11] and in [12]. Also, the compound was classed as inactive in [13], in [14], in [15], in test [16], in test [17] and in test [18].
For `COC(=O)CCSCCC(=O)OC`, the outcome in [1], in test [19], in [2], in test [3], in [4] and in test [5] was inactive. Further, the result in test [6], in test [7], in test [8], in test [9], in test [11] and in [12] was inactive. The outcome in [13], in test [14], in test [15], in test [16], in test [17] and in test [18] was inactive.
`Sc1nc2ccccc2s1`: the compound was called inactive in [1], in [19], in test [3], in test [4], in [5] and in test [6]. Further, the result in [7], in [8], in test [9], in test [10], in test [11] and in test [12] was inactive. Also, the compound was called inactive in test [13], in test [14], in test [16], in test [20], in test [17] and in test [18]. Further, the AC50 in [2] was 19.3 µM (active); in test [15], 100 µM (active).
With `CCC(C)=NO`, the result in [1], in [19], in test [2], in [3], in test [4] and in test [5] was inactive. For the same compound, the compound was called inactive in [6], in [7], in test [8], in test [9], in [10] and in test [11]. Further, the outcome in test [12], in test [13], in [14], in [15], in test [16] and in test [20] was inactive.
For `O=[N+]([O-])c1ccc2nc[nH]c2c1`, the compound was classed as inactive in test [1], in test [19], in test [2], in test [3], in test [4] and in test [5]. Also, the result in [6], in [7], in test [8], in [9], in test [11] and in test [12] was inactive. Also, the call in test [13], in [14], in test [15], in test [16] and in test [18] was inactive.
